The text below walks through data of PubChem BioAssay.

Activity calls are given as the source filed them.

In test [1] the test system is PRMT1 (protein arginine N-methyltransferase 1). Briefly: small molecules binding arginine methyltransferase PRMT1 – biochemical, small-molecule microarray, 635 nm fluorescence, primary screen (AID 1088).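 Also: binding of Prmt1 protein to compounds spotted on small-molecule microarray slides.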 As to conditions: higher = more signal.
Test [2] is described as follows: growth effects on S. cerevisiae YJM789 – YJM789 clinical isolate, OD600, 24 h, basal, primary screen (AID 1089).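 Also: growth of clinical yeast isolate S. cerevisiae YJM 789 seeded 1000 cells per well; test concentration not given here.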 The conditions noted are these: higher = more signal, called active from +8 up or from −8 down.
Test [3] can be described thus: S. pombe growth modifiers, basal conditions – strain 972, OD600, 24 h, no modulator, primary screen (AID 1090).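 Also: basal condition with compound alone and no growth modifier present; test concentration not given here.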 The conditions noted are these: S. pombe 972 growth, higher = more signal, called active from +8 up or from −8 down.
The nature of test [4]: budding yeast growth modifiers under rapamycin – strain BY4716, OD600, 96 h, primary screen (AID 1091). Also: test concentration not given here. As to conditions: S. cerevisiae BY4716 + rapamycin, higher = more signal, called active from +8 up or from −8 down.
Test [5] addresses Torsin-1A-interacting protein 2 (Homo sapiens) (UniProt Q8NFQ8). The test is described as follows: small molecules binding lysate-expressed LULL1 – cell lysate, human LULL1 lysate, 635/667 nm fluorescence, primary screen (AID 1092).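 Also: probe is lysate of COS7 cells overexpressing human LULL1; score merges per-feature 667 nm fluorescence with signal-to-noise.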 As to conditions: small-molecule microarray, hLULL1 lysate binding, 635 nm fluorescence; higher = more signal.
The nature of test [6]: optical density change of DRC41 E. coli – strain DRC41, OD650, 24 h, E. coli filamentation project, primary screen (AID 1093).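 Also: MC1000 strain lacking acrAB efflux and sulA so SOS filamentation is blocked; test concentration not given here.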 As to conditions: E. coli DRC41 growth, higher = more signal, called active from +8 up or from −8 down.
Test [7] in a line: probe aLefty2 binding to arrayed compounds – biochemical, biotinylated probe, 635/667 nm fluorescence, primary screen (AID 1094).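 Also: score merges spot fluorescence near 667 nm with spot signal-to-noise ratio.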 As to conditions: small-molecule microarray, higher = more signal.
Test [8] relates to Noggin (protein binding on small-molecule microarray). Briefly: small molecules binding Noggin protein – biochemical, 635/667 nm fluorescence, primary screen (AID 1095).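 Also: score merges 667 nm feature fluorescence with signal to noise over triplicate slides.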 The conditions noted are these: 635 nm fluorescence, higher = more signal.
Test [9] deals with Neurogenic locus notch homolog protein 3 (Homo sapiens) (UniProt Q9UM47). Briefly: small molecules binding NOTCH3 protein – biochemical, 635/667 nm fluorescence, primary screen (AID 1096). The conditions noted are these: small-molecule microarray, 635 nm fluorescence, higher = more signal.
Test [10] in a line: probe aEGFR binding to arrayed compounds – biochemical, biotinylated probe, 635/667 nm fluorescence, primary screen (AID 1097).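 Also: probe is a biotinylated anti-EGFR antibody binding compounds printed on slides; score combines fluorescence near 667 nm and signal to noise of each spot.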 The conditions noted are these: small-molecule microarray, higher = more signal.
Test [11] has as its system Plasmodium falciparum Sir2 (PF13_0152, Sir2A). Briefly: Plasmodium falciparum Sir2A binding compounds – biochemical, small-molecule microarray, 635 nm fluorescence, primary screen (AID 1098).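 Also: score merges spot fluorescence intensity with its signal-to-noise ratio.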 As to conditions: fluorescence 635 nm, higher = more signal.
Test [12] in a line: probe aDKK1 binding to arrayed compounds – biochemical, biotinylated probe, 635/667 nm fluorescence, primary screen (AID 1099).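 Also: score merges 667nm spot fluorescence with signal to noise across triplicate slides; reference of the scale not given here.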 As to conditions: small-molecule microarray, higher = more signal.
Test [13] is described as follows: probe aCHRDL2 binding to arrayed compounds – biochemical, biotinylated probe, 635/667 nm fluorescence, primary screen (AID 1100). The conditions noted are these: small-molecule microarray, higher = more signal.
Test [14] can be described thus: change in splice reporter luminescence, either direction, cell-based, HEK293, spliceosome inhibition project, primary screen (AID 1101).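 Also: HEK293 cells carrying a splicing-competent luciferase reporter gene; test concentration not given here.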 The conditions noted are these: HEK293 splicing luciferase reporter, 24 h, higher = more signal, called active from +8 up or from −8 down. For orientation: Reporter assays use an easily measured gene product as a stand-in for the process of interest.

Test [15] concerns the target Fibroblast growth factor 10 (Homo sapiens) (UniProt O15520). The test is described as follows: compounds binding fibroblast growth factor 10 – biochemical, small-molecule microarray, 635 nm fluorescence, primary screen (AID 1102). As to conditions: FGF10 binding, fluorescence 635 nm, higher = more signal.
In test [16] the test system is glycogen synthase kinase-3 (GSK3A per assay name; protocol says GSK3B). Briefly: compounds binding glycogen synthase kinase-3 – biochemical, small-molecule microarray, 635 nm fluorescence, GSK3A, primary screen (AID 1103). Also: the record names both GSK3A and GSK3B. As to conditions: fluorescence 635 nm, higher = more signal.
Test [17] addresses Epidermal growth factor receptor (Homo sapiens) (UniProt P00533). Briefly: compounds binding epidermal growth factor receptor – biochemical, small-molecule microarray, 635 nm fluorescence, primary screen (AID 1104).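 Also: score merges 667 nm emission intensity with spot signal to noise over triplicate slides.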 The conditions noted are these: EGFR binding, higher = more signal.
The target of test [18] is Follistatin-related protein 3 (Homo sapiens) (UniProt O95633). The test is described as follows: compounds binding follistatin-related protein 3 – biochemical, small-molecule microarray, 635 nm fluorescence, primary screen (AID 1105).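 Also: score merges emission near 667 nm and signal to noise per printed spot across three slides.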 The conditions noted are these: FSTL3 binding, higher = more signal.
Test [19] has as its target Dickkopf-related protein 1 (Homo sapiens) (UniProt O94907). Briefly: small molecules binding DKK1 protein – biochemical, small-molecule microarray, 635 nm fluorescence scan, primary screen (AID 1106).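 Also: score merges emission near 667 nm with signal to noise over three replicate slides.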 The conditions noted are these: higher = more signal.
The subject of test [20] is Inhibin beta A chain (activin A). The test is described as follows: small molecules binding activin A – biochemical, small-molecule microarray, 635 nm fluorescence scan, primary screen (AID 1107).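 Also: mouse activin A protein probed at 4.33 µg/mL on printed slides; score merges bound-protein fluorescence near 667 nm with spot signal-to-noise.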 As to conditions: INHBA, higher = more signal.

Chain of Dickkopf-related protein 1 (Homo sapiens) (O94907 whole entry, looked up): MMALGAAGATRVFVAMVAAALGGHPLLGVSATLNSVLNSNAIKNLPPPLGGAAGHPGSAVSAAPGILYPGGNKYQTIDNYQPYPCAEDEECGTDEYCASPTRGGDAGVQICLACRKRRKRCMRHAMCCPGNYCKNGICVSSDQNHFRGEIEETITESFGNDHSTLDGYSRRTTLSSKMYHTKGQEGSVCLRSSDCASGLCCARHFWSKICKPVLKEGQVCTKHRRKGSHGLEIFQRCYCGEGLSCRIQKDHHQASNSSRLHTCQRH
Chain of Follistatin-related protein 3 (Homo sapiens) (O95633 whole entry, looked up): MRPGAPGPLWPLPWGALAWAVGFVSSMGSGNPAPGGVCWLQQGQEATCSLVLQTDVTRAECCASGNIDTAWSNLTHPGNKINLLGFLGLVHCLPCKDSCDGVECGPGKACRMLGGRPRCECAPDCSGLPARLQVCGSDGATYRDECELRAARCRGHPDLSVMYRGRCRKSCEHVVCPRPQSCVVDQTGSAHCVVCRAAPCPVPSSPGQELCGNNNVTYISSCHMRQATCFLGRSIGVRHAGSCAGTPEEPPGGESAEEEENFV
Chain of Neurogenic locus notch homolog protein 3 (Homo sapiens) (Q9UM47 whole entry, looked up): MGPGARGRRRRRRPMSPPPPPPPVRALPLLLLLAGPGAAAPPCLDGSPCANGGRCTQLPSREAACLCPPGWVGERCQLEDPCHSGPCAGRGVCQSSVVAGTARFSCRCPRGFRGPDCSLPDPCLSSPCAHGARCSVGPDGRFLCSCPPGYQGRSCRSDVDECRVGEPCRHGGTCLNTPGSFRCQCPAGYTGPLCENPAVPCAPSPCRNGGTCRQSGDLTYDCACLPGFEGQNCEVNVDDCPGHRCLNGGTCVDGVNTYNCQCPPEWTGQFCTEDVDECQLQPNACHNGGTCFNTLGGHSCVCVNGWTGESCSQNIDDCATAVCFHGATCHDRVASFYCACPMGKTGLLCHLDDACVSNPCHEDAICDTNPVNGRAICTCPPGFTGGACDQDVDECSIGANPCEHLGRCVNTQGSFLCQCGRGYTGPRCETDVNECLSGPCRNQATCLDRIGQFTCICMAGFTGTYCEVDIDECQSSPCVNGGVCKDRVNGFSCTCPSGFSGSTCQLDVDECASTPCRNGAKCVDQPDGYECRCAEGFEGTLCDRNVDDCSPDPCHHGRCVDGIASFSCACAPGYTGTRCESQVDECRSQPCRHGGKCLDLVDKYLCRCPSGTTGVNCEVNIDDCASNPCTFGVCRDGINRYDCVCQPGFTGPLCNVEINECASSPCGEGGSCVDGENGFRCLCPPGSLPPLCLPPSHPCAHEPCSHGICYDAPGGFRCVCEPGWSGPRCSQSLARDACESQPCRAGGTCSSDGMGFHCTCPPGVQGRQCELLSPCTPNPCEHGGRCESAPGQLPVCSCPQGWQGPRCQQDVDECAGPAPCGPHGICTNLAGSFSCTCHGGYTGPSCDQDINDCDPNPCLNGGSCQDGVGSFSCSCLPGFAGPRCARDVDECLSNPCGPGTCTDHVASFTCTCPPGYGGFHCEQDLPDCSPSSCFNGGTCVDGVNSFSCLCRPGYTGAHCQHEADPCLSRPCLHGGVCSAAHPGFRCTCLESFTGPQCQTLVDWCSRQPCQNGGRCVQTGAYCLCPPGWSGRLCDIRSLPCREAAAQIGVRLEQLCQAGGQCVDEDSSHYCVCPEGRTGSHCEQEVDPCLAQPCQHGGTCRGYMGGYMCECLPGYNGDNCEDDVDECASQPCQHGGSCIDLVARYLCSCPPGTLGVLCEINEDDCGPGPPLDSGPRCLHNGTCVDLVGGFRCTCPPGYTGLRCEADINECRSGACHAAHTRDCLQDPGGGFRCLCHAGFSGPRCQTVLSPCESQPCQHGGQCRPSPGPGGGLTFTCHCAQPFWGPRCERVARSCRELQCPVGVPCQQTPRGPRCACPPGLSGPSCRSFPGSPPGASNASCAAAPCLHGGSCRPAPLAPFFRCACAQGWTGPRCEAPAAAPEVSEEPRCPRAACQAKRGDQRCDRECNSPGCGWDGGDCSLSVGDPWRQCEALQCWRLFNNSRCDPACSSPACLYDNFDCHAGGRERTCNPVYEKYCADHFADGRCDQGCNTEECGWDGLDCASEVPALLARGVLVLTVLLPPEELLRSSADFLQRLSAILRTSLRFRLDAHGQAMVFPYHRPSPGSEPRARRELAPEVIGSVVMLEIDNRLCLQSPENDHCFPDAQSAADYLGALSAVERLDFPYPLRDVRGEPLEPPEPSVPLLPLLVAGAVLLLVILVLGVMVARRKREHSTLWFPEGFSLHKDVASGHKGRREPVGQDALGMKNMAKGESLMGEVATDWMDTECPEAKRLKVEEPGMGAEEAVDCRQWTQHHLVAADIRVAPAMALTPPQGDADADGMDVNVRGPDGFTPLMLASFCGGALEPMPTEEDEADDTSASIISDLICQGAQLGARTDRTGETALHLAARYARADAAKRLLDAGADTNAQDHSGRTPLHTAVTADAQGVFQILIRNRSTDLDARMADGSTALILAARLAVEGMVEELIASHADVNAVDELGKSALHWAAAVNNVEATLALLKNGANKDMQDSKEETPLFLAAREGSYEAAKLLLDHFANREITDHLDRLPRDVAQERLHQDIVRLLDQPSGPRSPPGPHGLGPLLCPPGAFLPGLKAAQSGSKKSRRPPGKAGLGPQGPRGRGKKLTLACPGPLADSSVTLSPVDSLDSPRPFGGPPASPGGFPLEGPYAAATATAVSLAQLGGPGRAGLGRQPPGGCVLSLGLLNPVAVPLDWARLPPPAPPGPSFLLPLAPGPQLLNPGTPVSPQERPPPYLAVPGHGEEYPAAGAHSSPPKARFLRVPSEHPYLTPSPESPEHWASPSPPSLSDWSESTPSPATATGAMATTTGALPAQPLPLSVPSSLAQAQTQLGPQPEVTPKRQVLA
Chain of Torsin-1A-interacting protein 2 (Homo sapiens) (Q8NFQ8 whole entry, looked up): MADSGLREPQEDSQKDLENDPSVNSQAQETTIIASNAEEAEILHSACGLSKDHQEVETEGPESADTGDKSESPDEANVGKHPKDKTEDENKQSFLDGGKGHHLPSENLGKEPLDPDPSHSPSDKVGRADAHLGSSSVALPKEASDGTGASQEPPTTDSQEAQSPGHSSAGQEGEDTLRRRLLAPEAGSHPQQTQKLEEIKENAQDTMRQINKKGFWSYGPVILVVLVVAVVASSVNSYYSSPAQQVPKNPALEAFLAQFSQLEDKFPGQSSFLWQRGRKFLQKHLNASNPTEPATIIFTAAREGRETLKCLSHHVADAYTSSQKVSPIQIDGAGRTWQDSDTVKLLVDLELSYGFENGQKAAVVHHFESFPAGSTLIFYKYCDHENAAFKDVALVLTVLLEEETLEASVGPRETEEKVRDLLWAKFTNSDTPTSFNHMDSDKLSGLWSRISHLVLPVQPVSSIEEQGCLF
Chain of Epidermal growth factor receptor (Homo sapiens) (P00533 whole entry, looked up): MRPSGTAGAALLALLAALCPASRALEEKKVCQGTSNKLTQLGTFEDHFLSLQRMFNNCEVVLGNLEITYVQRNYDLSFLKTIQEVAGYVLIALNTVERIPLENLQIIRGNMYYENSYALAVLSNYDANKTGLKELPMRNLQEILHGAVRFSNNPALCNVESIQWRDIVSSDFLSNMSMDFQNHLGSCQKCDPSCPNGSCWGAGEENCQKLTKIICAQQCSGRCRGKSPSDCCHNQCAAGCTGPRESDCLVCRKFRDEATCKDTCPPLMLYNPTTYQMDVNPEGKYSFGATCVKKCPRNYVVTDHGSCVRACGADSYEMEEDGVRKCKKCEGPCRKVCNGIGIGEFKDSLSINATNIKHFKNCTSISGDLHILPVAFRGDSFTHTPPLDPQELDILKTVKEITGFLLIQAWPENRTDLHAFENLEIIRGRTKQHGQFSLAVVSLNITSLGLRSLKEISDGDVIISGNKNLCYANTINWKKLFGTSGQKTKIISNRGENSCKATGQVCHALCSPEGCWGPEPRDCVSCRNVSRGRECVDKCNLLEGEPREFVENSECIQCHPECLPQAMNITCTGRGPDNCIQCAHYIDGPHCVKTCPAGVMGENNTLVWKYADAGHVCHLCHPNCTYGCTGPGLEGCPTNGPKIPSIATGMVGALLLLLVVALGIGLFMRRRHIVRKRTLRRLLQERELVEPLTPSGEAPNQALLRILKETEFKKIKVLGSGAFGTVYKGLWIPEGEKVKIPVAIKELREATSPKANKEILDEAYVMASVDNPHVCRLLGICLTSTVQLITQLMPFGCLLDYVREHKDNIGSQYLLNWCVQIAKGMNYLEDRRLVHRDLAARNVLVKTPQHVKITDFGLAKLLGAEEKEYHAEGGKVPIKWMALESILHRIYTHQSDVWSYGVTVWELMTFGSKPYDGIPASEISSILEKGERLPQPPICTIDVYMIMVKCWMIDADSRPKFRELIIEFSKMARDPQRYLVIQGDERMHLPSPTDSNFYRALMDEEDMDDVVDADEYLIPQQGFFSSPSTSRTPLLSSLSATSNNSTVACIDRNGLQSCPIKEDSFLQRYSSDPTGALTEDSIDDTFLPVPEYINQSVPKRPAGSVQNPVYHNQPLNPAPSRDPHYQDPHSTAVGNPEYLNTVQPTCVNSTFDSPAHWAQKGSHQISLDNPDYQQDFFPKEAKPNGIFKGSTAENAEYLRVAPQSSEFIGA
Chain of Fibroblast growth factor 10 (Homo sapiens) (O15520 whole entry, looked up): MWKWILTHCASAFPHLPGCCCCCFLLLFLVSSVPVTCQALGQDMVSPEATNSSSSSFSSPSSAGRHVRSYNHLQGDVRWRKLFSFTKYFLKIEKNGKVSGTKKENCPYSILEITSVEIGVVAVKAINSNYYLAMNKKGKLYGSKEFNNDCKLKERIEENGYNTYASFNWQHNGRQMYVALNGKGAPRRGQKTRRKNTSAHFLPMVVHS

As to `CC(C)CON=C1C[C@@H](O)[C@@H](O)[C@@H]2[C@@H]3C(=O)N(Cc4ccccc4)C(=O)[C@@H]3CC[C@H]12`, the composite z-score was -0.238 in [1]; 0.12 in test [5]; -0.117 in [7]; 0.454 in [8]; 0.824 in test [9]; 0.088 in test [10]. Further, the composite z-score in test [11] is 0.296; in [12], -0.373; in test [13], -0.583; in test [15], 0.415; in [16] it was 0.314; in test [17] it was 0.553. Also, the composite z-score is 0.538 in test [18], 0.373 in test [19] and -0.204 in test [20]. Also, the z-score is -0.549 (inactive) in test [2]; -0.449 (inactive) in [3]; -1.17 (inactive) in test [4]; 0.843 (inactive) in test [6]; -1.59 (inactive) in [14].
On to `CC(C)(C)N1C(=O)[C@H]2[C@H]3[C@H](O)[C@H](O)CC(=NOC[C@@H](O)COCc4ccco4)[C@H]3CC[C@H]2C1=O`, for which the composite z-score in test [1] is 0.446; in [5] it was 0.937; in test [7] it was 0.0913; in [8], -0.192; in test [9], -0.0654; in test [10] it was -0.12. Moreover, the composite z-score is 0.732 in test [11]; 0.486 in test [12]; 0.708 in test [13]; 0.207 in [15]; -0.274 in test [16]; -0.284 in test [17]. The figures for the composite z-score in [18], in test [19] and in test [20] were -0.28, -0.0956 and 0.0091, respectively. In addition, the z-score in test [2] was 0.009 (inactive); in test [3] it was 0.287 (inactive); in test [4], -0.229 (inactive); in test [6], 0.697 (inactive); in [14], 1.13 (inactive).
Take `COc1ccc(COC(=O)NN=C2C[C@@H](O)[C@@H](O)[C@@H]3[C@@H]4C(=O)N(Cc5ccc6c(c5)OCO6)C(=O)[C@@H]4CC[C@H]23)cc1`: the composite z-score in test [1] is 0.041; in test [5], 0.259; in test [7] it was 0.475; in test [8], -0.961; in [9], -0.523; in test [10] it was -0.194. For the same compound, the composite z-score is -0.218 in [11]; 1.16 in test [12]; 1.41 in test [13]; -0.67 in test [15]; -0.104 in test [16]; -0.953 in test [17]. Moreover, the composite z-score in [18] is -0.152; in [19] it was -1.03; in test [20] it was 0.991. Further, the z-score is 1.13 (inactive) in test [2]; 0.713 (inactive) in test [3]; -0.369 (inactive) in [4]; 0.434 (inactive) in [6]; 0.491 (inactive) in test [14].
Take `CC(C)=NOC[C@@H](O)[C@H]1O[C@@H]2OC(C)(C)O[C@@H]2[C@H]1O`: the composite z-score is 0.956 in test [1]; 0.178 in [5]; 0.19 in [7]; 0.625 in test [8]; 0.498 in test [9]; 0.0727 in test [10]. Moreover, the composite z-score was 0.231 in test [11]; -0.0464 in test [12]; -0.364 in [13]; 0.392 in test [15]; 0.892 in [16]; 0.487 in test [17]. In addition, the results for the composite z-score in test [18], in test [19] and in test [20] were 0.434, 0.58 and 0.5, respectively. Also, the z-score is 0.51 (inactive) in test [2]; 0.0819 (inactive) in test [3]; 0.243 (inactive) in test [4]; 0.132 (inactive) in test [6]; 0.211 (inactive) in test [14].
Turning to `CON=C(C)CCN1CCc2nc(-c3ccccc3)c(-c3ccccc3)cc2C1`, the composite z-score in test [1] was 0.0214; in test [5], -0.919; in test [7], -0.0699; in test [8], 0.107; in test [9] it was 0.556; in [10], -0.158. Further, the composite z-score in test [11] is 0.689; in test [12], -0.104; in test [13] it was 0.173; in test [15], -0.0075; in test [16] it was -0.478; in test [17], 0.629. The composite z-score in test [18] turned out to be 0.272; in test [19], 0.468; in [20], 1.25. In addition, the z-score was -1.08 (inactive) in test [2]; -17.2 (active) in test [3]; -3.67 (inactive) in test [4]; 1.69 (inactive) in test [6]; -0.316 (inactive) in test [14].
